GLP1R inv ag: qHTS of GLP-1 Receptor Inverse Agonists (Inhibition Mode); HEK293 GLP-1R CRE-luciferase, luminescence, 24 h; GLP-1R form is constitutively active; Glucagon-like peptide 1 receptor (Homo sapiens), P43220; Potency, µM (top dose mostly 38.3 µM), for inactives: at the highest dose activity change, negative = inhibition, usual class: inhibitors; AID 624417, 2012; 1.6% of 410,000 active; also: potency is read from the fitted curve at half-maximal effect; % is scaled to controls: 0 for no effect and ±100 for the full control effect; nearly all actives have a fitted effect of over 55% in size
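Assay principle: reduced luminescence from a cAMP-responsive reporter in HEK293 cells co-expressing a constitutively active GLP-1R. Conditions: 24 hr compound incubation, 37 deg C, 5% CO2.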
D3 ag: qHTS of D3 Dopamine Receptor Agonist: qHTS; D(3) dopamine receptor (Homo sapiens), P35462; AID 652048, 2013; 0.58% of 410,000 active; D3R DiscoveRx beta-arrestin cells, luminescence, 90 min; max activation, %; in the data active = max activation above about 30%; also: 0% is about no effect
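Agonist-mode cell screen: cells plated at 1500/well and incubated overnight at 37 °C, then exposed to library compounds for 90 min at 37 °C. Detection reagent was added for 30–60 min at room temperature, and luminescence was read.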
GLP1R cytotox: qHTS of GLP-1 Receptor Inverse Agonists: Cytotox Screen | HEK293 cAMP-luciferase reporter cells, luminescence, 24 h | Potency, µM (top dose mostly 38.3 µM), without a hit: top-dose activity change, negative = inhibition, most hits filed as inhibitors | 0.13% of 410,000 active | AID 624418, 2012;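 also: loss of luciferase light is scored as toxicity; potency is read from the fitted curve at half-maximal effect; % is scaled to controls: 0 for no effect and ±100 for the full control effect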
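Compound-treated cells are incubated 24 hr at 37 deg C under 5% CO2 after a 12 hour attachment period, then luciferase detection reagent is added and luminescence is measured following 12 min at room temperature; lowered signal indicates toxicity.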
ClpP mod: qHTS Assay for Activators of ClpP; ATP-dependent Clp protease proteolytic subunit (Bacillus subtilis (strain 168)), P80244; purified B. subtilis ClpP, FRET peptide cleavage, 20 min; Potency, µM (top dose mostly 57.5 µM), inactives show at the top dose activity change, negative = active; 1.9% of 340,000 active; active = well fitted falling curve with a large enough effect; inconclusive = small, poorly fitted or top-dose-only effect; inactive = no such curve, though single readings can be large or run the other way; also: potency is read from the fitted curve at half-maximal effect; the source files actives as falling curves though it sought activators and does not explain the sign; nearly all actives have a fitted effect of over 65% in size
Target sequence (P80244 whole entry, looked up): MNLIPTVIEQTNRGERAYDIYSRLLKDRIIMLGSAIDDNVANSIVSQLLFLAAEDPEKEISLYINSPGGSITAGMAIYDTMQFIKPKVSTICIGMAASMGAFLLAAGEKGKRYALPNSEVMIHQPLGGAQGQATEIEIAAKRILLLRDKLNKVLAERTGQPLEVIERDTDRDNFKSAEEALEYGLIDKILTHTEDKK
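Buffer: 100 mM Tris/HCl pH8, 100 mM KCl, 0.05% low protease BSA, 2.5% glycerol, 0.01% Tween-20. ClpP 10 microg/mL final; 20 min RT; delta FRET normalized to ADEP and DMSO controls.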
GLP-1R agonist: qHTS of GLP-1 Receptor Agonists; Glucagon-like peptide 1 receptor (Homo sapiens), P43220; HEK293 GLP-1R CRE-luciferase, luminescence, 4-6 h; cells express a hypersensitive GLP-1R form; Potency, µM (titrated, usually from 45.6 µM), for the others: at the top dose activation, hits mostly activators; 0.007% of 380,000 active; AID 624172, 2012; also: potency is read from the fitted curve at half-maximal effect; % of control where 0% means no effect
D3 antag: qHTS of D3 Dopamine Receptor Antagonist: qHTS; D(3) dopamine receptor (Homo sapiens), P35462; D3R cells, DiscoveRx beta-arrestin luminescence, antagonist mode; active compounds read low; max response, negative = inhibition, %; 2.5% of 360,000 active; in the data active = max response below about -50%; inconclusive = no clear call, values can overlap the other calls; also: % is scaled to controls: 0 for no effect and ±100 for the full control effect
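Cells plated overnight at 1500 cells/well, then exposed to library compounds with dopamine controls for 90 minutes at 37 degrees C. DiscoveRx reagent added for 30–60 minutes at room temperature; luminescence read, quantitative HTS format.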
* hit, by the source's call; ? = inconclusive; · = no result shown. In the library only some 5.7% were active in any assay of this set; here they are far more common. Unless noted, calls follow the shape of the dose curve; as a rule, active = well fitted curve in the direction sought with a large enough effect; inconclusive = small, poorly fitted or top-dose-only effect, or another doubt; inactive = no such curve, though single readings can be large; an effect the other way counts as inactive or inconclusive.

SMILES	GLP1R inv ag	D3 ag	GLP1R cytotox	ClpP mod	GLP-1R agonist	D3 antag
CC(=O)N1CCN(CC(=O)Nc2cc([N+](=O)[O-])ccc2Cl)CC1	6%	1	18%	·	-2%	6
O=C(NCc1ccc(F)cc1)C1CCN(S(=O)(=O)c2ccc3c(c2)OCCCO3)CC1	-19%	-4	7%	-1%	11%	26
Cc1ccc(Cl)cc1NC(=O)Cn1c(=O)n(CCC(=O)NCc2ccc3c(c2)OCO3)c(=O)c2sccc21	8%	4	-7%	-1%	·	·
Cc1cccc(C=Nc2ccc3c4c(cccc24)CC3)c1O	0%	2	9%	16µM*	9%	-22
CCN1C(=NCc2ccc(OC)cc2)N[C@@H](c2ccccc2)C(C(=O)OC)=C1C	-7%	41*	-32%	0%	7%	22
C=CCN1CCc2c(cc(O)c(O)c2Br)[C@@H](c2ccccc2)C1	-12%	83*	-3%	0%	22%	3
O=C1C=CC(=O)N1CCCCCCN1C(=O)C=CC1=O	?	-14	?	5%	-22%	-72*
COc1ccc(NS(=O)(=O)c2cccc(C(=O)NCC(c3ccccc3)N(C)C)c2)cc1 (stereo not given)	-20%	-33	22%	-3%	1%	?
COc1ccc(Cl)cc1NC(=O)Cn1c(=O)n(CCC(=O)NCc2ccc3c(c2)OCO3)c(=O)c2ccccc21	-4%	7	4%	-5%	0%	·
COc1cc(/C=N/NC(=O)c2ccc(CSc3nncn3C)cc2)ccc1OCC(=O)N1CC(C)OC(C)C1 (stereo not given)	-4%	-7	1%	-5%	-5%	2
C=C1CCC2C(C)(C)[C@@H](O)CC[C@@]2(C)[C@@H]1COc1ccc2ccc(=O)oc2c1 (stereo not given in full)	?	0	?	4%	-3%	-3
CCN1C(=O)C(Cc2nc3ccccc3c(=O)n2-c2ccccc2)c2cc(Br)ccc21 (stereo not given)	-25%	-5	-3%	-6%	·	·
CN1CCC(N(C)S(=O)(=O)c2ccc(NC(=O)COc3cccc(C(F)(F)F)c3)cc2)CC1	11µM*	-21	-1%	-5%	2%	-4
CCc1nc2c(OCCOC)cccn2c1N(C)C(=O)c1ccc(C)cc1	-2%	-2	-3%	-2%	12%	-18
Cc1cc(C)n(-c2ccc(C(=O)OCc3nnc(-c4ccccc4)o3)cc2)n1	17%	1	-1%	35µM*	-1%	-5
CC(C)N1CCC2(CC1)N=C(c1ccc3c(c1)OCO3)CC(c1cc(Cl)ccc1O)N2 (stereo not given)	11µM*	-4	?	51%	-40%	0
c1coc(C2Nc3ccccc3-c3nc4ccccc4n32)c1 (stereo not given)	-6%	7	1%	2.8µM*	0%	6
Cc1ccc(S(=O)(=O)Nc2ccc(O)c(Sc3ncn[nH]3)c2)cc1	-7%	21	-7%	·	2%	1
O=C(NCc1ccc(OC(F)(F)F)cc1)c1cccc2c1C(=O)c1ccc(N3CCCC3)cc1S2(=O)=O	12%	-13	43%	-1%	-1%	-51*
Cc1cc(C)cc(-n2ncc3c2CCCC3NC(=O)c2cc(C)[nH]n2)c1 (stereo not given)	?	-3	18%	-3%	1%	-14
COc1ccccc1NC(=O)C1=C(C)Nc2nc(SCc3ccccc3F)nn2C1c1cccs1 (stereo not given)	-4%	-2	7%	-2%	0%	·
CN1CCN(C(CNC(=O)Nc2ccc(Cl)cc2)c2ccc(F)cc2)CC1 (stereo not given)	?	-14	-16%	0%	11%	-7
O=C(NC(c1ccc(F)cc1)c1ccc2ccccc2n1)C1CCN(Cc2ccc3ccccc3n2)CC1 (stereo not given)	?	-15	-16%	-3%	-2%	-53*
